This is a sample that favours compounds with a hit; in the whole collection about 11% have one here.
HCV inh: HCV inhibition; Huh7.5.1 HCVcc-Cre infection, luciferase reporter, 44 h; Potency, µM (series often up to 41.8 µM), inactives show at the top dose activity change, negative = inhibition, hits mostly inhibitors; 3.4% of 340,000 active
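Infectious HCVcc-Cre (~0.5 moi) was added to cells just after compound, with cells seeded 4 h earlier at 1,000 per well. Luciferase activity after 44 h culture reported infection; substrate was incubated 15 min at room temperature before reading.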
Pf growth 96h: P. falciparum growth inhibition at 96 hours. P. falciparum luciferase reporter growth, 96 h. AID 504834. 6.9% of 320,000 active. Potency, µM (series often up to 28.7 µM), inactives show top-dose activity change, negative = inhibition, usual class: inhibitors
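Luminescence readout: decreased luciferase signal marks inhibited growth of reporter-expressing P. falciparum in infected red cells (2% hematocrit, 0.05% parasitemia final), exposed to compound two generations (96 h, 37 C, 5% CO2).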
Pf growth 48h: P. falciparum growth inhibition at 48 hours (one generation); P. falciparum luciferase growth in erythrocytes, 48 h; Potency, µM (highest dose often 28.7 µM), inactives show at the highest dose activity change, negative = inhibition, usual class: inhibitors; 5.9% of 310,000 active
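First compound was added to culture medium, then infected red cells at 0.1% parasitemia and 2% hematocrit (final). After incubation at 37 C under 5% CO2, luciferase detection reagent was dispensed and light output recorded.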
AMA1-RON2 inh: disrupts binding of P. falciparum AMA1 to RON2. AlphaScreen AMA1-biotinylated RON2 peptide binding. Potency, µM (top dose mostly 58.2 µM), for inactives: at the highest dose activity change, negative = inhibition, usual class: inhibitors. 0.2% of 360,000 active;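 further: 0% = vehicle wells and -100% = peptide control; nearly all actives have a fitted effect of over 45% in size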
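AMA1 (3D7) with his tag at 25 nM final met compounds first, then biotinylated RON2 peptide at 25 nM; detection used donor plus acceptor beads, 10 µg/mL apiece, read by AlphaScreen after 30 min at room temperature.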
Starred values were filed as active, the others as inactive; ? = inconclusive; . = no result given; [ ] = remark or other dose. The call rests on the fitted dose curve; in most records, active means well fitted curve in the direction sought with a large enough effect; inconclusive means small, poorly fitted or top-dose-only effect, or another doubt; inactive means no such curve, though single readings can be large; an effect the other way counts as inactive or inconclusive. Unless noted, on the % scale 0 is the no-effect control and ±100 the full control effect; potency means the concentration at half of the fitted maximal effect.

SMILES	HCV inh	Pf growth 96h	Pf growth 48h	AMA1-RON2 inh
CCSC1=C(C#N)C2(CCCC2)C(C#N)=C(N)N1	?	-4%	9.3µM*	-12%
CC(C)c1ccc(O)c(NC(=O)c2cccnc2)c1	-2%	10µM*	.	-2%
COCCN(CC(=O)Nc1cccc(C)c1C)C(=O)c1cc(-c2ccncc2)nc2ccccc12	-22%	8.3µM*	10µM*	8%
O=C(Nc1ccc(Cl)cc1)Nc1ccc2c(c1)N1CCN=C1S2	10µM*	2.1µM*	0.74µM*	?
COc1cc2c(cc1OC)CN(C(=O)c1nn(Cc3ccccc3)c(=O)c3ccccc13)CC2	10µM*	?	10µM*	-3%
Cc1ccc(-n2[nH]c(C)c(C=NCc3ccncc3)c2=O)cc1	6%	11%	0%	26%
NS(=O)(=O)c1ccc(N/N=C/c2cn(-c3ccccc3)nc2-c2cccs2)c([N+](=O)[O-])c1	11µM*	3.3µM*	1.5µM*	-25%
Cc1cc(=O)[nH]c(SCC2COC3(CCCCC3)O2)n1 (stereo not given)	?	8%	-10%	10%
O=C(Nc1ccc(CN2CCCCC2)cc1)Nc1ccc(Br)cc1Cl	16µM*	13%	?	5%
CCCn1cnc2c(sc3nc4c(cc32)CSC(C)(C)C4)c1=O	?	67%	80%	-2%
CCN(CC)S(=O)(=O)c1ccc(C(=O)Nc2ccc3c(c2)OCO3)cc1	-15%	?	-18%	-8%
N#Cc1cn(-c2cccc(C(F)(F)F)c2)c(=O)[nH]c1=O	26%	-11%	-23%	-1%
CS(=O)(=O)N1N=C(c2ccco2)CC1c1ccc(Cl)cc1Cl (stereo not given)	-5%	5.2µM*	-5%	-8%
O=S(=O)(c1ccc(Cl)c(NC(=S)Nc2ccccc2N2CCOCC2)c1)N1CCOCC1	3%	-27%	8%	20%
Nn1c(SCC(=O)Nc2cccnc2Cl)nnc1-c1ccccc1	16%	5%	23%	-10%[11.6 µM]
CC(CCc1ccccc1)NC(=O)CCNS(=O)(=O)c1ccccc1 (stereo not given)	-1%	18%	-11%	-4%
CNC(=O)c1c(NC(=O)c2ccco2)sc2c1CCCC2	14µM*	15%	20%	4%
CCc1cccc(N(C)C(N)=Nc2cccc3ccccc23)c1	-3%	9.5µM*	13µM*	-5%
N#Cc1c(N)sc2c1CCN(CCc1ccccc1)C2	-14%	79%	10µM*	0%
Cc1cccc2cc(-c3nc4ccc(C(=O)O)cc4[nH]3)c(=O)oc12	1%	11%	105%	8%
CC(=O)O[C@H]1[C@H]2O[C@]23[C@@H]2CC[C@]4(O)C[C@@H](O)CC[C@]4(C)C2CC[C@]3(C)[C@H]1c1ccc(=O)oc1 (stereo not given in full)	3.2µM*	-1%	20%	11%
COc1ccc(C2/C=C\CN(C(=O)c3ccccc3)CC(=O)N2Cc2ccc(F)cc2)cc1 (stereo not given)	-13%[8.37 µM]	?	?	-9%
CC(C)OC(=O)CSc1nnc2c(n1)[nH]c1ccc(F)cc12	-26%	13µM*	5.9µM*	0%
COc1ccc(CN2CCN(C(c3ccc(F)cc3)c3ccc(F)cc3)CC2)c(OC)c1OC	1µM*	6.7µM*	9.5µM*	?
Cc1ccccc1NC(=O)C[n+]1cc(-c2ccccc2)n2c1CCC2	14%	5.9µM*	?	-15%
SMILES	HCV inh	Pf growth 96h	Pf growth 48h	AMA1-RON2 inh
CCCn1c(=S)[nH]c2cc(C(=O)N3CCc4ccccc4C3)ccc2c1=O	-10%	-8%	11%	59%
Cc1cccc(C)c1OCc1cc(C(=O)N2CCC(c3ccncc3)CC2)no1	7.9µM*	-19%	-1%	-2%
C(=C\c1nc2ccccc2[nH]1)/c1ccccc1	11µM*	?	-35%	9%
CC(C)CN1CCCC(N2CCN(c3cccc(Cl)c3)CC2)C1 (stereo not given)	-22%	?	5%	9%
CCOc1ccc(CCNC(=O)CCc2c(C)nc3ncnn3c2C)cc1OCC	-10%	5.9µM*	?	-5%
CCOc1ccc(C(=O)C2CCN(C(=O)c3ccc([N+](=O)[O-])cc3)CC2)cc1	10µM*	?	-1%	-2%
Cc1noc(C)c1C(=O)OCC(=O)c1ccc[nH]1	-5%	-16%	.	-3%
Cc1ccc(S(=O)(=O)N2CCN(c3nc(C(C)C)c4c(c3C#N)CC(C)(C)OC4)CC2)cc1	7.1µM*	100%	.	2%
CCn1c(SCC(=O)Nc2ccc(OC)cc2OC)nc2nc3c(cc2c1=O)COC(C)(C)C3	?	8.3µM*	?	-11%
COCCNC(=O)Cn1cc(/C=N/NC(=O)c2ccc(Oc3ccc(O)cc3)cc2)c2ccccc21	-20%	2%	-5%	-28%

Screening results deposited in PubChem BioAssay by National Center for Advancing Translational Sciences (NCATS).
